Consider 14 molecules from PubChem BioAssay (NCI).

About 83,000 compounds went through this panel and 20% of them were active in at least one assay; those are over-represented in the sample as a whole.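 Growth was measured after 48 h exposure to one concentration of compound in 96-well plates. Values under 10 count as active.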 Values without a mark were called inactive. The source made the active and inactive calls.

The test system of the test is MDA-MB-468 breast. Briefly: NCI-60 one-dose screen, 48 h (100 = growth as untreated, 0 = no growth, -100 = all killed). Particulars: 10 µM unless noted.
Take `CCCCCCCCCCCCCCCCCCNCc1ccc(Cl)cc1`: the growth was -71.9% (active).
As to `C/C(=C(\c1ccc(OCCN2CCOCC2)cc1)c1ccc(OC(=O)C2CCCCC2)cc1)c1ccc(Cl)cc1`, the growth was 79.2%.
Turning to `Cc1ccc(CC(=O)O)c(C)c1`, the growth is 112%.
The result for `Cc1ccc(S(=O)(=O)OCCCOS(=O)(=O)c2ccc(C)cc2)cc1` reads 100%; that for `CCn1cc(CNc2ccc(C(=O)Nc3cc4cc(OC)c(OC)cc4c(C)n3)cc2)cn1`, 41.8%.
Under `COc1cc(Cc2cc(OC)c(O)c(OC)c2)cc(OC)c1O` stands 65.2%; under `Cc1cc(NS(=O)(=O)c2ccc(-c3cnc(C4CC4)o3)cc2)ccc1Cl`, -6.6% (active); under `CCN(CC)CCOc1ccc(-c2c(-c3ccccc3)c(=O)oc3ccccc23)cc1`, 72.9%.
`O=C(c1ccccc1)c1ccc(-c2ccc(O)cc2)cc1`: the growth was -16.5% (active).
As for `Cc1nn(-c2ccc(Cl)cc2)c(C)c1N=Nc1ccc2oc(=O)ccc2c1`, the growth is 98.5%.
Regarding `CN(C)CCN1C(=O)c2cccc3c(/C=C/CN4C(=O)c5cccc6cccc(c56)C4=O)ccc(c23)C1=O`, the growth is 88.9%.
With `C=C(C)[C@@H]1CC[C@]2(C(N)=O)CC[C@]3(C)[C@H](CC[C@@H]4[C@@]5(C)CC[C@H](O)C(C)(C)[C@@H]5CC[C@]43C)[C@@H]12`, the growth was -56% [100 µM] (active).
On to `COc1ccc(C2=NN(c3ccc(S(N)(=O)=O)cc3)C(c3ccc(Cl)cc3)C2)c(O)c1` (centres undefined), for which the growth is 61.7%.
In the case of `CCSc1ccc([C@@H]2[C@@H](N)C(=O)N2c2cc(OC)c(OC)c(OC)c2)cc1`, the growth was 17%.
